AF4-AF9 inh: blocks AF4 peptide binding to human AF9; P42568; AlphaScreen, biotin-AF4 peptide binding to FLAG-AF9; inhibition, % at 10 µM; hit rate 0.47% among 350,000; AID 651704;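 active = every replicate reaching a set inhibition limit, whatever the replicate mean, cut at about 25% in these data; inconclusive = mean inhibition reaches that limit but some replicates miss it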;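 also: 0% = plate neutral control median and 100% = total signal loss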
Wnt bcat act: activators of Wnt/beta-catenin signaling | hit rate 1.2% among 300,000 | activation, % at 9.35 µM | Wnt/beta-catenin reporter cell assay, activator, plate reader; in the data active = activation above about 30%, passing the limit was not always enough; inconclusive = no clear call, values can overlap the other calls;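 also: 0% = neutral control wells and 100% = positive control wells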
esBAF inh: blocks esBAF chromatin remodeling in mouse ES cells | reporter increase, % at 12.5 µM | Bmi1-luciferase knock-in reporter, 24 h; 100% = twice the neutral-well signal | hit rate 2% among 350,000; in the data active = activation above about 40%; inconclusive = no clear call, values can overlap the other calls;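 also: 0% = median of the plate's neutral control wells and 100% = double that signal; a rise in the Bmi1 reporter signal indicates esBAF inhibition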
FGF22 binding: FGF22 (human) thermal shift binding. recombinant FGF22 thermal shift, SYPRO orange fluorescence; percent of sucrose octasulfate shift, DMSO zero. activity (Tm shift, normalised), % at 9.99 µM. hit rate 1.5% among 340,000. AID 651658;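 active = mean Tm shift, scaled 0 neutral to 100 positive control, at about 1.3% or above, every replicate too, limit read from the data; inconclusive = no clear call, values can overlap the other calls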
Target sequence (Q9HCT0 whole entry, looked up): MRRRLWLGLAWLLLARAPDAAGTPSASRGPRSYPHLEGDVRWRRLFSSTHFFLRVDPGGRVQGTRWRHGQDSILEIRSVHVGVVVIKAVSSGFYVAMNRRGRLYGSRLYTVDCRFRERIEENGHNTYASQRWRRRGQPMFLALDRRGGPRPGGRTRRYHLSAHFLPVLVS
SMARCA2 activ: activators of SMARCA2 function. MG213 cells, MMTV-luciferase reporter, dexamethasone, overnight. activation, % at 9.1 µM. hit rate 1% among 370,000. AID 652017; in the data active = activation above about 7.8%;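 also: 0% = vehicle wells and 100% = reference activator wells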
MITF act: activators of MITF-driven TRPM1 promoter activity in SK-MEL-5 cells; hit rate 0.75% among 300,000; activation, % at 12.5 µM; SK-MEL-5 TRPM1-promoter luciferase, 24 h; % of positive control, neutral wells = 0;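 active = mean activation of at least 80% with every replicate also reaching 80%; inconclusive = mean reaches 80% but some replicate falls short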;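 also: 0% = neutral control wells and 100% = parthenolide positive control wells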
SMARCA2 conf: confirmation of SMARCA2 (BRM) function activators | shares compounds with SMARCA2 activ | MG213 cells, MMTV-luciferase with dexamethasone, luminescence, overnight; MG213 cells expressing E1A, Rb sequestered; DMSO wells 0%, reference activator 100% | activation, % at 9.1 µM | hit rate 30% among 3,500;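 active = activation above its plate's cutoff, the mean activation of tested wells plus 3 SD, cut at about 7.9% in these data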
GAL4-VP16 Luc: counter-screen for SMARCA2 activators: GAL4-VP16 luciferase reporter activation; shares compounds with SMARCA2 activ; HEK293 GAL4-VP16 pG5luc reporter, luciferase luminescence; scaled: DMSO wells 0%, SAHA wells 100%; activation, % at 9.1 µM; hit rate 41% among 3,500; AID 686939;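 active = activation above the solvent-only control well mean plus 3 SD, averaged across control plates, cut at about 5.2% in these data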
* marks the source's active call; other numbers are inactive results; ? = inconclusive; nt = no result given. Compounds with a hit are over-represented: about 4.3% of the library has one in this group of screens.

SMILES	AF4-AF9 inh	Wnt bcat act	esBAF inh	FGF22 binding	SMARCA2 activ	MITF act	SMARCA2 conf	GAL4-VP16 Luc
CNc1nc(C)nc(-c2ccccc2O)n1	6	5	9	0	8.7*	16	8	5.1*
COc1ccc(OCc2cc(C(=O)N3C[C@@H](C)O[C@@H](C)C3)no2)c(Cl)c1	-2	13	42*	0	8.3*	70	3	4
CCN(CC)CCn1nc2c3c(cccc3c1=O)-c1ccccc1-2	2	1	nt	0	35*	-69	72*	4
Cn1c2ccc(Cl)cc2c2nc3ccccc3nc21	-3	2	13	0	9.4*	0	11*	3
O=[N+]([O-])c1ccccc1N/N=C\c1ccccc1F	4	57*	63*	0	9.1*	75	8.9*	14*
CCCC(=O)NC(c1ccc(C(C)C)cc1)c1ccc2cccnc2c1O (stereo not drawn)	-1	-5	-38	0	-3	nt	nt	nt
CN(c1ccccc1)S(=O)(=O)c1cccc(NC(=O)c2cc3ccccc3oc2=O)c1	1	29	54*	0	12*	28	-1	6.3*
CN(C)C(=O)[C@@H]1[C@@H](CO)[C@@H]2Cn3c(ccc(-c4ccc(F)cc4)c3=O)[C@@H]2N1C(=O)c1ccccn1	-15	nt	0	0	nt	nt	nt	nt
Cc1cc(C(=O)N2CCC(CO)(Cc3cccc(C(F)(F)F)c3)CC2)n[nH]1	1	-1	-2	0	-2	0	nt	nt
O=C(NC1CCN(Cc2ccccc2)CC1)c1cccc(OC(F)F)c1	-4	-1	8	0	10*	-15	6	0
COC(=O)c1ccc2c(c1)C(C)(C)C(/C=C/c1ccc(O)cc1)=[N+]2C	nt	nt	nt	nt	14*	-106	-16	-2
Cc1ccccc1Cn1nnc(-c2ccc(C(=O)O)cc2)n1	1	-1	nt	0	2	-2	nt	nt
NC(=O)c1ncn([C@@H]2O[C@H](CO)[C@@H](O)[C@H]2O)n1	-6	0	17	0	0	2	nt	nt
COc1ccccc1NC(=O)CSc1nncn1-c1cccnc1	-3	-1	-8	0	13*	-18	0	0
Cc1cccc(C)c1NC(=O)CSc1nnc(-c2cccnc2)o1	-1	-1	nt	0	-1	-10	nt	nt
O=C(NCc1ccc(F)cc1)c1ccc2c(=O)n3c(nc2c1)CCCCC3	1	-4	7	0	-1	nt	nt	nt
COc1ccc(NS(=O)(=O)/C=C/c2ccccc2)cc1	nt	nt	nt	nt	8.6*	6	-2	2
O=C(CNc1cccc(Cl)c1)c1ccc(Br)cc1	-4	4	11	0	8.9*	nt	9.8*	-1
CCCCNc1c(-c2cc3ccccc3o2)nc2nc(C)cc(C)n12	0	14	nt	0	0	nt	nt	nt
CC=Cc1ccc2n(c1=O)C[C@H]1[C@H](CO)[C@@H](C(=O)N3CCCCC3)[C@@H]2N1CC1CCCC1 (mixture of isomers)	2	nt	-5	0	nt	nt	nt	nt
Nc1nccnc1C(=O)N/N=C/c1ccco1	5	16	nt	0	9.6*	nt	2	3
CCCN1[C@H](C(=O)OC)[C@@H](CO)[C@@H]2Cn3c(ccc(-c4ccccc4)c3=O)[C@@H]21	-1	nt	2	0	nt	nt	nt	nt
CCC(Sc1nc2ccccc2c(=O)n1CC1CCCO1)C(=O)NCc1cccnc1 (stereo not drawn)	nt	nt	nt	nt	8.3*	-5	0	0
O=C(c1cc2ccccc2o1)N1CCCC1	0	0	nt	0	1	10	nt	nt
O=[N+]([O-])c1cccc(COc2ccc(CN3CCCC3)cc2)c1	2	1	35	1	1	?	nt	nt

Assay outcomes as filed in PubChem BioAssay.
